JMJD2A Tudor: JMJD2A Tudor domain (human) inhibition | O75164 | AlphaScreen JMJD2A-Tudor / H3K4me3 peptide binding | Potency, µM (doses to about 114 µM), for the others: at the top dose activity change, negative = inhibition, actives largely listed as inhibitors | 390,000 tested, 4.4% active | AID 504339; note: % is set by controls: 0 for no effect and ±100 for the full control effect; nearly all actives have a fitted effect of over 50% in size
BAZ2B block: blocks human BAZ2B; Q9UIF8; AlphaScreen BAZ2B-H3K14Ac peptide displacement; Potency, µM (doses to about 114 µM), without a hit: at the highest dose activity change, negative = inhibition, actives largely listed as inhibitors; 360,000 tested, 4.4% active; note: % is set by controls: 0 for no effect and ±100 for the full control effect; nearly all actives have a fitted effect of over 60% in size
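BAZ2B (50 nM) with biotin-H3(5-23)K14Ac peptide (50 nM) in PBS pH 7.4, 0.01% Tween-20, preformed 30 min, then compound 30 min at room temperature; top concentration 110uM. AlphaScreen streptavidin donor/nickel chelate acceptor beads (10 ug/mL final), 20 min dark, signal read.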
HP1b binding inh: blocks HP1-beta chromodomain binding to methylated histone tails; Potency, µM (series often up to 114 µM), for inactives: at the top dose activity change, negative = inhibition, usual class: inhibitors; AlphaScreen HP1-beta / biotin-H3K9me3 peptide binding; 390,000 tested, 0.56% active; AID 540317; P83916; note: nearly all actives have a fitted effect of over 70% in size
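AlphaScreen: HP1-beta (50 nM) preformed 30 min with biotin-H3(1-18)K9me3 peptide (50 nM) in PBS pH 7.4, 0.01% Tween-20. Compound added for 30 min at RT, then streptavidin donor/nickel chelate acceptor beads (10 ug/mL) for 30 min.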
L3MBTL1 inh: blocks human L3MBTL1 | Q9Y468 | AlphaScreen L3MBTL1–H3K9me1 peptide binding | Potency, µM (highest dose often 57.1 µM), without a hit: at the highest dose activity, negative = inhibition, actives largely listed as inhibitors | 230,000 tested, 0.66% active; note: % is set by controls: 0 for no effect and ±100 for the full control effect; nearly all actives have a fitted effect of over 60% in size
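First, the protein-peptide complex forms for 30 min at room temperature (L3MBTL1 50 nM, biotinylated H3K9me1 peptide 75 nM). Next, compounds are pin-transferred and incubated 30 min. Finally, AlphaScreen beads are added and read after 30 min.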
G9a block: G9a (human) methyltransferase inhibition; 350,000 tested, 8.8% active; AID 504332; Potency, µM (top dose mostly 102 µM), for the others: top-dose activity, negative = inhibition, most hits filed as inhibitors; G9a H3K9 monomethylation, AlphaScreen, 2 h; note: % is set by controls: 0 for no effect and ±100 for the full control effect; nearly all actives have a fitted effect of over 75% in size
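Readings reflect AlphaScreen signal from monomethyl-H3K9 antibody detection. HMT at 20 nM; substrate b-H3K9 500 nM; cofactor SAM 20 uM; 2 h RT reaction; compounds tested as titrations in qHTS with 15 min preincubation.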
The depositor's hits bear a star; ? = inconclusive; / = no result given; ! = not confirmed by another sample; [ ] = dose if it differs, or a comment. Compounds with a hit are over-represented: about 11% of the library has one in this group of screens. Calls come from the whole dose curve; as a rule, active = well fitted inhibition curve with a large enough effect; inconclusive = small, poorly fitted or top-dose-only effect; inactive = no such curve, though single readings can be large or run the other way. Potency is the fitted concentration of half-maximal effect.

SMILES | JMJD2A Tudor | BAZ2B block | HP1b binding inh | L3MBTL1 inh | G9a block
CN(CC(=O)NCc1ccc(F)cc1)S(=O)(=O)c1ccc2[nH]c3c(c2c1)CCCC3 | ? | 39.8µM* | -1.5% | / | 15.8µM*
COC(=O)c1ccc(N=Nc2ccccc2)cc1 | ? | 12.6µM* | ? | ? | 39.8µM*
O=[N+]([O-])c1cccc(-c2csc(N/N=C/c3cccc(O)c3)n2)c1 | 56.2µM* | ? | 44.7µM* | / | 35.5µM*
COc1ccc(S(=O)(=O)N2CCCOC2CNC(=O)C(=O)NCCCn2ccnc2)cc1OC (stereo not drawn) | -14.4% | 70.8µM* | 7.8% | -8.1% | 4.3%
c1ccc(SCc2cn3cccnc3n2)nc1 | -17.2% | -16.6% | 21.8% | -5.3% | -30.0%
O=C(O)CSc1nnc(NC(=O)CN2CCOCC2)s1 | 3.9% | -31.2% | 19.1% | / | ?
CC1=C(C(=O)NCc2ccccn2)C2(CCC(C)CC2)OC1=O (stereo not drawn) | 28.2µM* | 79.4µM* | 15.8% | -17.7% | 10µM*
Cc1ccc(C)c(NC(=O)c2cc(S(=O)(=O)N3CCCCCC3)ccc2F)c1 | -14.4% | 0.5% | 20.4% | / | 8.2%[59 µM]
Cc1nc(C)c(-c2csc(Nc3cccnc3)n2)s1 | ? | ? | 8.3% | -7.0% | 0.5%[12.7 µM]
CCN1CCN(C(=O)c2cnn(-c3cccc(C)c3)c2C2CCN(C(=O)OC(C)(C)C)CC2)CC1 | -13.9% | 2.8%[57.1 µM] | -0.3% | / | 2.1%[59 µM]
COc1ccccc1NC(=O)C(C)N(C)CC(=O)Nc1cccc2ccccc12 (stereo not drawn) | -18.5% | / | 27.7% | 4.1% | /
COc1ccc(NC(=O)CSc2nnc3ccc(-c4cccnc4)nn23)c(OC)c1 | -8.1% | 8.6% | 23.2% | 2.0% | -5.0%
CCOc1ccc(NC(=O)c2ccc(-c3cccc(Cl)c3C)o2)cc1 | -18.0% | 0.5% | 12.0% | / | -4.2%[59 µM]
CCN(c1ccccc1)S(=O)(=O)c1ccc(OC)c(NC(=O)c2cc(Cl)ccn2)c1 | -4.1% | -2.3% | 33.2% | -6.7% | 56.2µM*
O=C(O)Cc1sc(Nc2ccccc2)nc1-c1ccccc1 | -19.8% | -23.5% | 12.6% | / | ?
COc1cc(/C=C2\SC(=O)N(c3cccc(Cl)c3)C2=O)cc([N+](=O)[O-])c1O | 3.98µM* | 8.91µM* | ? | -17.3% | /
O=c1c2ccccc2c(C=Nc2cccc(S(=O)(=O)NCc3ccco3)c2)c(O)n1-c1ccc(Cl)cn1 | -13.8%[57.1 µM] | 26.8% | -10.6% | 5.9% | 28.2µM*
Cc1ccc(-c2c(C3C4C=CCC(C)C4C(=O)N3Cc3ccccc3)ccc3ccccc23)cc1 (stereo not drawn) | -24.8% | / | 34.5% | / | /
CCOc1ccc(/C=C/c2nc(C#N)c(N3CCN(c4ccc(OC)cc4)CC3)o2)cc1 | -20.1% | -2.5% | -14.9% | / | -1.0%[59 µM]
COCc1ccc(C(=O)N2CCCC(Nc3ccc(C(C)C)cc3)C2)o1 (stereo not drawn) | -33.8% | ? | -10.1% | / | 44.7µM*
O=C(CNC(=O)C12CC3CC(CC(C3)C1)C2)N/N=C\c1ccco1 | 8.8% | -8.9% | 41.1% | / | 30.3%
CCCCCCCCCCCCCCCC(=O)OC[C@H](O)[C@H]1OC[C@@H](O)[C@@H]1O | / | / | / | / | 0.4%[12.7 µM]
CCc1cccc(CC)c1NC(=O)c1ccc2c(c1)CCN2S(=O)(=O)c1ccccc1 | -11.9% | 1.1% | 7.5% | / | 2.51µM*
Cc1cc2ncc(S(C)(=O)=O)c(N)n2n1 | 12.6µM* | -7.1% | 4.3% | 6.1% | 1.8%
COc1cc(F)cc(-c2ccc3c(c2)c(-c2cccs2)c(-c2cc(OC)cc(OC)c2)n3C)c1 | -4.9% | -2.6% | 37.5% | -4.7% | 6.1%[0.501 µM]
SMILES | JMJD2A Tudor | BAZ2B block | HP1b binding inh | L3MBTL1 inh | G9a block
CC1(C)CC(=O)C(N=Nc2cccc(F)c2C#N)=C(O)C1 | -20.6% | ? | 5.0% | / | /
Cc1ccc2c(c1)N(C(=O)N1CCC(C(=O)NCc3ccccc3F)CC1)CC(C)O2 (stereo not drawn) | ? | -22.5% | 39.5% | / | -26.5%[59 µM]
CCC1CN(C(=O)Nc2cc(Cl)c(OC)cc2OC)c2ccccc2O1 (stereo not drawn) | -24.0% | -1.7% | 11.0% | / | -12.4%[59 µM]
Nc1sccc1C(=O)c1ccccc1 | -35.8% | -9.2% | -14.8% | -6.1% | 44.7µM*
COc1ccc(-c2cc(C(=O)OCC(=O)N(C)C)c3ccccc3n2)cc1 | -10.5% | 39.7% | 57.8% | 22.3% | -20.3%[12.7 µM]
CCc1cccc(NC(=O)CCS(=O)(=O)c2ccc(Br)cc2)c1 | 11.2µM* | 31.6µM* | 8.91µM* | / | 28.2µM*

Bioassay records deposited in PubChem by National Center for Advancing Translational Sciences (NCATS).
